In PubChem BioAssay (EPA / NIEHS):
The source made the active and inactive calls. How the source made its calls: active means hit-call score of the fitted dose curve at least 0.9, where 1 is the maximum; inactive means score below 0.9.

Tests used:
Conditions in all cases: mRNA level, 48 h; actives raise or lower the signal
[1] = read-out: NAD(P)H dehydrogenase [quinone] 1 (NQO1), NQO1 (gene 1728); assay: LTEA_HepaRG_NQO1: Life Technologies and Expression Analysis (LTEA) Assay for NAD(P)H dehydrogenase [quinone] 1 (NQO1) using HepaRG (AID 2283526)
In short: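 In this assay, gene expression is read by qRT-PCR after 48 h exposure of HepaRG cells to eight concentrations (max 100 uM, half-log) in 0.5% DMSO. Each chemical runs in duplicate, and activity is scored relative to vehicle.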

[2] = read-out: succinate dehydrogenase complex iron sulfur subunit B (SDHB), SDHB (gene 6390); assay: LTEA_HepaRG_SDHB: Life Technologies and Expression Analysis (LTEA) Assay for succinate dehydrogenase complex iron sulfur subunit B (SDHB) using HepaRG (AID 2283528)
In short: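 A human HepaRG culture in serum-free induction medium received test chemicals for 48 h over an eight-point range capped at 100 uM. SDHB expression change was quantified by qRT-PCR.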

[3] = read-out: Signal transducer and activator of transcription 3 (Homo sapiens) (UniProt P40763); assay: LTEA_HepaRG_STAT3: Life Technologies and Expression Analysis (LTEA) Assay for Signal transducer and activator of transcription (STAT3) using HepaRG (AID 2283529)
In short: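 HepaRG, 48 h exposure, 8-pt half-log series (top 100 uM), 0.5% DMSO vehicle, duplicates. Readout: STAT3 transcript by Fluidigm qRT-PCR, housekeeping-normalized; bidirectional fit vs DMSO baseline.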

[4] = read-out: solute carrier (SLCO1B1), SLCO1B1 (gene 10599); assay: LTEA_HepaRG_SLCO1B1: Life Technologies and Expression Analysis (LTEA) Assay for solute carrier (SLCO1B1) using HepaRG (AID 2283530)
In short: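 Differentiated human HepaRG cells were exposed for 48 h in serum-free induction medium to eight half-log concentrations, top 100 uM, in 0.5% DMSO. SLCO1B1 mRNA was measured by qRT-PCR, normalized to ACTB, GAPDH and POLR2A, and fitted bidirectionally against DMSO.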

[5] = read-out: sulfotransferase 2A1 (SULT2A1), SULT2A1 (gene 6822); assay: LTEA_HepaRG_SULT2A1: Life Technologies and Expression Analysis (LTEA) Assay for sulfotransferase 2A1 (SULT2A1) using HepaRG (AID 2283531)
In short: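 HepaRG human liver cells, 48 h exposure in serum-free induction medium to 8 half-log concentrations topping at 100 µM (0.5% DMSO), duplicate wells. SULT2A1 mRNA measured by TaqMan qRT-PCR, normalized to ACTB/GAPDH/POLR2A; bidirectional fit against DMSO.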

[6] = read-out: Transforming Growth Factor (TGFA), TGFA (gene 7039); assay: LTEA_HepaRG_TGFA: Life Technologies and Expression Analysis (LTEA) Assay for Transforming Growth Factor (TGFA) using HepaRG (AID 2283532)
In short: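 qRT-PCR read-out of TGFA transcript, normalized to three housekeeping genes, fitted bidirectionally against 0.5% DMSO baseline. Human HepaRG cultures received chemicals for 48 h at eight half-log concentrations, top 100 uM.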

[7] = read-out: Transforming Growth Factor (TGFB1), TGFB1 (gene 7040); assay: LTEA_HepaRG_TGFB1: Life Technologies and Expression Analysis (LTEA) Assay for Transforming Growth Factor (TGFB1) Transporter using HepaRG (AID 2283533)
In short: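 Differentiated HepaRG cells exposed 48 hr in serum-free induction medium to eight half-log concentrations up to 100 uM (0.5% DMSO), duplicate; TGFB1 mRNA by TaqMan qRT-PCR normalised to ACTB, GAPDH, POLR2A; bidirectional fit against DMSO.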

TIMP1, TIMP1 (gene 7076) = assay: LTEA_HepaRG_TIMP1: Life Technologies and Expression Analysis (LTEA) Assay for TIMP1 using HepaRG (AID 2283534)
In short: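 Differentiated HepaRG cells exposed 48 h in serum-free induction medium, duplicates, eight half-log concentrations from 100 uM in 0.5% DMSO. TIMP1 mRNA by qRT-PCR normalized to ACTB, GAPDH, POLR2A; bidirectional fitting against DMSO.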

[8] = read-out: Tumor necrosis factor receptor 1 (TNFRSF1A), TNFRSF1A (gene 7132); assay: LTEA_HepaRG_TNFRSF1A: Life Technologies and Expression Analysis (LTEA) Assay for Tumor necrosis factor receptor 1 (TNFRSF1A) using HepaRG (AID 2283535)
In short: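 Differentiated HepaRG cells in serum-free induction medium, exposed 48 h in duplicate to 8 half-log concentrations up to 100 uM in 0.5% DMSO. TNFRSF1A mRNA by Fluidigm TaqMan qRT-PCR, normalized to ACTB, GAPDH, POLR2A; bidirectional fit.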

[9] = read-out: Nuclear factor erythroid 2-related factor 2 (Homo sapiens) (UniProt Q16236); assay: LTEA_HepaRG_NFE2L2: Life Technologies and Expression Analysis (LTEA) Assay for Nuclear factor erythroid 2-related factor 2 (NFE2L2) Transcription Factor using HepaRG (AID 2283527)
In short: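 HepaRG, 48 h dosing, 8-pt half-log series from 100 uM in 0.5% DMSO, duplicates. Read-out: NFE2L2 mRNA by qRT-PCR (ACTB/GAPDH/POLR2A normalization). Bidirectional curve fit vs DMSO baseline.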

Measured: AC50

Sequence of Nuclear factor erythroid 2-related factor 2 (Homo sapiens) (Q16236 whole entry, looked up): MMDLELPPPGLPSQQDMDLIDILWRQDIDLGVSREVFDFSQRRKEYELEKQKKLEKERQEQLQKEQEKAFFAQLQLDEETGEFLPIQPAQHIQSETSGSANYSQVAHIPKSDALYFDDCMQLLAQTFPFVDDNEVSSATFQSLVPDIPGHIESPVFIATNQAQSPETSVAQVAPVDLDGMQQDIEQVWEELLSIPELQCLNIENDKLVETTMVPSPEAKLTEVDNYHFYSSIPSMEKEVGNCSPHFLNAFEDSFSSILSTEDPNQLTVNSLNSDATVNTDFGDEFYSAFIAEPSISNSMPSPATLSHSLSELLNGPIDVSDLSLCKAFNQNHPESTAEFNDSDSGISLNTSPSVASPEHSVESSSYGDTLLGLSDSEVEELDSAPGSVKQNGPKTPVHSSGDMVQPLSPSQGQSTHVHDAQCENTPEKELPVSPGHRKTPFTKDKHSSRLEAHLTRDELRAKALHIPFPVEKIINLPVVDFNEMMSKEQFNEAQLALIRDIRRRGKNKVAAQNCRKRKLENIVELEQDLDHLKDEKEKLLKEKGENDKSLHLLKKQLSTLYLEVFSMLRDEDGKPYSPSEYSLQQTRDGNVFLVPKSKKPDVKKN
Sequence of Signal transducer and activator of transcription 3 (Homo sapiens) (P40763 whole entry, looked up): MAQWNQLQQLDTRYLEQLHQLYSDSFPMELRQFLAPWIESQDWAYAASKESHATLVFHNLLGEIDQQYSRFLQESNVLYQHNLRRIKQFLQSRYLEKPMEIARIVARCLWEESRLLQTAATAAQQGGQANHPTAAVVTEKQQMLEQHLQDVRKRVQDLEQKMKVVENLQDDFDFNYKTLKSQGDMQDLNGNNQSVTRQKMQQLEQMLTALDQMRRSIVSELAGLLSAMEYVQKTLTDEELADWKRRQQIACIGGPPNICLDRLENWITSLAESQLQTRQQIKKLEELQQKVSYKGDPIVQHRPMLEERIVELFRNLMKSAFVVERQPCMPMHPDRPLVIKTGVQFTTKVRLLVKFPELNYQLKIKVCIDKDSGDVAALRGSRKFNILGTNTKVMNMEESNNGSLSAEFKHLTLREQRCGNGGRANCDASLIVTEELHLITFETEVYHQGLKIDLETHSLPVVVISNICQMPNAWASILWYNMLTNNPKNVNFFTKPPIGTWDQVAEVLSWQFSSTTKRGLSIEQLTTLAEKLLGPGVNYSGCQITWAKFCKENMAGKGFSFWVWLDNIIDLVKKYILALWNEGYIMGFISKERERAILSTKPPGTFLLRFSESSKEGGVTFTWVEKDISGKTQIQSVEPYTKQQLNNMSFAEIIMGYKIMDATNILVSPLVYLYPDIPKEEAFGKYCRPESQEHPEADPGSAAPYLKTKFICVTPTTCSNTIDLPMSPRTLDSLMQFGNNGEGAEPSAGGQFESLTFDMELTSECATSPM

C#CCC1=C(C)C(OC(=O)C2C(C=C(C)C)C2(C)C)CC1=O (stereo not drawn)
active: [2] 9.87 µM
not listed: [9]
inactive: all other assays above

CC(C)N(C(=O)SCC(Cl)=C(Cl)Cl)C(C)C
inactive: all assays above

COP(=O)(NC(C)=O)SC (stereo not drawn)
not listed: [6] | [8]
inactive: all other assays above

COP(=O)(OC)C(O)C(Cl)(Cl)Cl (stereo not drawn)
active: TIMP1, TIMP1 (gene 7076) 0.0702 µM | [8] 0.109 µM
not listed: [6]
inactive: all other assays above

CC1(C(=O)Nc2ccc(O)c(Cl)c2Cl)CCCCC1
not listed: [8] | [9]
inactive: all other assays above

CCCOCC(=Nc1ccc(Cl)cc1C(F)(F)F)n1ccnc1
active: [3] 50 µM | [4] 15.8 µM | [5] 66.6 µM | [7] 50 µM | TIMP1, TIMP1 (gene 7076) 88.9 µM | [8] 93.7 µM
inactive: [1] | [9] | [2]

CCNc1nc(Cl)nc(NC(C)(C)C#N)n1
inactive: all assays above

CCCCN(CC)c1c([N+](=O)[O-])cc(C(F)(F)F)cc1[N+](=O)[O-]
not listed: [6]
inactive: all other assays above

CCc1cccc(CC)c1N(COC)C(=O)CCl
not listed: [6]
inactive: all other assays above

CCOP(=S)(OCC)SCCSCC
not listed: [3] | [6]
inactive: all other assays above

Nc1c(Cl)cc([N+](=O)[O-])cc1Cl
active: [2] 50 µM | [3] 25 µM | [4] 50 µM | [5] 50 µM | TIMP1, TIMP1 (gene 7076) 74 µM | [8] 74.1 µM
inactive: [1] | [9] | [7]

CSC1=N[C@@](C)(c2ccccc2)C(=O)N1Nc1ccccc1
active: [9] 68.6 µM | [3] 9.92 µM | [4] 35.7 µM | [5] 34.9 µM
inactive: [1] | [7] | TIMP1, TIMP1 (gene 7076) | [8]

CCOP(=S)(OCC)Oc1ccc([N+](=O)[O-])cc1
not listed: [9]
inactive: all other assays above

Cc1cc(C2CC2)nc(Nc2ccccc2)n1
inactive: all assays above

CCC(CC)Nc1c([N+](=O)[O-])cc(C)c(C)c1[N+](=O)[O-]
active: [4] 50 µM
not listed: [6]
inactive: all other assays above

Cc1nn(-c2cc(NS(C)(=O)=O)c(Cl)cc2Cl)c(=O)n1C(F)F
not listed: [9]
inactive: all other assays above

COc1ccc(C(=CC(=O)N2CCOCC2)c2ccc(Cl)cc2)cc1OC
inactive: all assays above

COc1cccc(C(=O)NN(C(=O)c2cc(C)cc(C)c2)C(C)(C)C)c1C
active: [3] 5.4 µM | [5] 32.5 µM
not listed: [6]
inactive: all other assays above

CCCCSP(=O)(SCCCC)SCCCC
active: [9] 78 µM
not listed: [6]
inactive: all other assays above

CCOP(=O)(NC(C)C)Oc1ccc(SC)c(C)c1 (stereo not drawn)
inactive: all assays above

CNC(=O)ON=C(C)SC
not listed: [6]
inactive: all other assays above

FC(F)C(F)(F)OCC(Cn1cncn1)c1ccc(Cl)cc1Cl (stereo not drawn)
active: [9] 73.7 µM | [4] 70.4 µM | [5] 53.8 µM | [6] 62.2 µM | [7] 28.8 µM | [8] 49.8 µM
inactive: [1] | [2] | TIMP1, TIMP1 (gene 7076)

CN1COCN(Cc2cnc(Cl)s2)C1=N[N+](=O)[O-]
not listed: [6]
inactive: all other assays above

CC(COc1ccc(Oc2ccccc2)cc1)Oc1ccccn1 (stereo not drawn)
inactive: all assays above

CCCCOC(=O)[C@@H](C)Oc1ccc(Oc2ccc(C#N)cc2F)cc1
inactive: all assays above

CC(C)[C@H](C(=O)O[C@H](C#N)c1cccc(Oc2ccccc2)c1)c1ccc(Cl)cc1
inactive: all assays above

CC[C@H](C)[C@H]1O[C@]2(C=C[C@@H]1C)C[C@@H]1C[C@@H](C/C=C(\C)[C@@H](O[C@H]3C[C@H](OC)[C@@H](O[C@H]4C[C@H](OC)[C@@H](NC)[C@H](C)O4)[C@H](C)O3)[C@@H](C)/C=C/C=C3\CO[C@@H]4[C@H](O)C(C)=C[C@@H](C(=O)O1)[C@]34O)O2
active: [1] 31.7 µM | [3] 11.9 µM | [4] 19.9 µM | [5] 26.3 µM | [8] 12 µM
inactive: [9] | [2] | [6] | [7] | TIMP1, TIMP1 (gene 7076)

CC(C)=CC1C(C(=O)OCN2C(=O)C3=C(CCCC3)C2=O)C1(C)C (stereo not drawn)
not listed: [6]
inactive: all other assays above

CCc1cnc(C2=NC(C)(C(C)C)C(=O)N2)c(C(=O)O)c1 (stereo not drawn)
not listed: [6]
inactive: all other assays above

CN(C)C(=O)Nc1cccc(C(F)(F)F)c1
active: [9] 50 µM | [4] 50 µM | TIMP1, TIMP1 (gene 7076) 78.8 µM | [8] 81 µM
inactive: all other assays above

CC1=NNC(=O)N(/N=C/c2cccnc2)C1
inactive: all assays above

CCOP(=S)(OCC)Oc1ccc2c(C)c(Cl)c(=O)oc2c1
active: [9] 22.2 µM
not listed: [6]
inactive: all other assays above

CC(Oc1cccc(Cl)c1)C(=O)O (stereo not drawn)
not listed: [9]
inactive: all other assays above

S=C1NCCN1
active: [4] 0.24 µM
not listed: [6]
inactive: all other assays above
